Assay [1] is described as follows: blockers of polyQ-driven CASP3 activation – cell-based (AID 1583). To be noted: polyglutamine-induced caspase-3 activation, cell assay; stronger effect = higher value;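 tested at 10 µM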.
Assay [2] in a line: yeast 75Q aggregation reduction – 75Q-TubU reporter (AID 1593). Particulars: Yeast 75Q polyglutamine aggregation reporter.
The nature of assay [3]: restoration of touch response, mutant HTT neurons – whole organism, C. elegans mechanosensory neurons, N-terminal huntingtin (AID 1599). To be noted: C. elegans polyQ-huntingtin mechanosensory neurons, stronger effect = higher value.
Assay [4] is described as follows: blockers of cytochrome c efflux from mitochondria – biochemical, purified mitochondria (AID 1603).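 Note: mouse liver mitochondria challenged with calcium chloride; signal normalized to the plate average as 100%.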 Particulars: stronger effect = lower value.
A short description of assay [5]: polyglutamine aggregate formation blockers (AID 1604). To be noted: polyglutamine-induced protein aggregation inhibition assay; stronger effect = higher value; tested at 2.5 µM.
Assay [6] can be described thus: glutamate transport activators, MN-1 cells, MN-1 cell line (AID 1612).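 Note: tested at 1 µM final; 0% = mean of DMSO vehicle wells on each plate; positive means more glutamate uptake than control and negative means less.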 To be noted: MN-1 motor neuron cells, stronger effect = higher value.
The nature of assay [7]: 75Q-TubH aggregate inhibition, S. cerevisiae, yeast (AID 1616). To be noted: S. cerevisiae 75Q-TubH polyglutamine aggregation suppression; stronger effect = higher value.
Assay [8] in a line: compounds altering viability of human ES cells (AID 493140).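 Note: cells exposed to compounds for four days before counting.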 To be noted: human embryonic stem cell survival screen; stronger effect = higher value.
Assay [9] can be described thus: signal quenchers or enhancers, Cy5 substrate/SSB – biochemical, NIH Clinical Collection, E. coli SSB, artefact control for HCV NS3 helicase inhibitor project (AID 743268). Particulars: Cy5-oligo bound E. coli SSB, fluorescence interference.
Assay [10] deals with Hepatitis C virus NS3 helicase. As to the kind of experiment: blockers of NS3h binding to DNA – biochemical, fluorescence polarization, NIH Clinical Collection, primary screen (AID 743270). To be noted: NS3 helicase binding to Cy5-dT15 DNA, stronger effect = higher value, concentration not given here.
Assay [11] addresses Single-stranded DNA-binding protein (Escherichia coli (strain K12)) (UniProt P0AGE0). Put plainly: SSB-ssDNA binding inhibitors – biochemical, fluorescence polarization, NIH Clinical Collection, counter-screen for HCV NS3 helicase inhibitor project (AID 743271; in the data active = inhibition above about 28%). To be noted: E. coli SSB-DNA binding, stronger effect = higher value, concentration not given here.
A short description of assay [12]: compounds distorting NS3 helicase fluorescence signal – biochemical, NIH Clinical Collection, artefact control for HCV NS3 helicase inhibitor project (AID 743272).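 Note: HCV NS3 helicase with a Cy5 labelled single stranded DNA probe.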 Particulars: fluorescence interference counterscreen, HCV NS3 helicase assay; stronger effect = lower value. For orientation: Counterscreens check selectivity or assay interference.
Assay [13] can be described thus: modulation of C. elegans fzo-1 (AID 1259413).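 Note: fzo-1 mutant C. elegans worms in liquid wells.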 To be noted: C. elegans fzo-1 modulator screen, mean read-out; stronger effect = higher value.
Assay [14] has as its target Mitogen-activated protein kinase 7 (Homo sapiens) (UniProt Q13164). Put plainly: Gal4-ERK5 driven luciferase induction – cell-based, HTS, primary screen (AID 1508626;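 active = luciferase signal above three times the same-plate solvent-only control wells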;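 note: luciferase driven by Gal4-ERK5 fusion binding five Gal4 sites before minimal TATA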). To be noted: HeLa Gal4-ERK5 transactivation, 18 h, at 5 µM, stronger effect = higher value.
Assay [15] in a line: galactose survival enhancers in mitochondrial complex I cybrids – cell-based, galactose medium, ATP luminescence, primary screen (AID 1645843;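 active = z-score of at least 1.8 in each of two replicates, scored against plate mean and spread of sample wells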;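 note: positive z means more ATP and so rescue of galactose-driven cybrid death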). To be noted: complex I mutant cybrid cells, 72 h, stronger effect = higher value.
The subject of another assay is R275C/beta1. Put plainly: BK channel mutant inhibitors and activators – cell-based, U2OS BacMam, thallium flux, beta subunits, selectivity assay, profiling panel (AID 1259406;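 active = thallium flux through the channel raised or lowered by more than 3 SD from vehicle-only wells, actives on both sides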;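 note: initial slope of Thallos dye fluorescence rise after thallium is added; log ratio against the mean of 0.3% DMSO vehicle wells on the same plate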). Particulars: U2OS BacMam BK variants, at 30 µM.
In the next assay the test system is R275C/beta2Delta. The description is as above. Particulars: U2OS BacMam BK variants, at 30 µM.
For another assay, the system named is R275C/beta4. Described as above. To be noted: U2OS BacMam BK variants, at 30 µM.
For a further assay, the system named is R275C/Slo1WT/beta2. The assay is described as above. Particulars: U2OS BacMam BK variants, at 30 µM.

“And” between values parts separate entries of the source, which are not always exact repeats. Identical values can stand only once. For part of these data: Results with a measured potency or affinity are listed apart. The source made the active and inactive calls. Unless noted, the rule behind the calls is not given here.

Mitogen-activated protein kinase 7 (Homo sapiens), sequence (Q13164 whole entry, looked up, the tested form may be a part): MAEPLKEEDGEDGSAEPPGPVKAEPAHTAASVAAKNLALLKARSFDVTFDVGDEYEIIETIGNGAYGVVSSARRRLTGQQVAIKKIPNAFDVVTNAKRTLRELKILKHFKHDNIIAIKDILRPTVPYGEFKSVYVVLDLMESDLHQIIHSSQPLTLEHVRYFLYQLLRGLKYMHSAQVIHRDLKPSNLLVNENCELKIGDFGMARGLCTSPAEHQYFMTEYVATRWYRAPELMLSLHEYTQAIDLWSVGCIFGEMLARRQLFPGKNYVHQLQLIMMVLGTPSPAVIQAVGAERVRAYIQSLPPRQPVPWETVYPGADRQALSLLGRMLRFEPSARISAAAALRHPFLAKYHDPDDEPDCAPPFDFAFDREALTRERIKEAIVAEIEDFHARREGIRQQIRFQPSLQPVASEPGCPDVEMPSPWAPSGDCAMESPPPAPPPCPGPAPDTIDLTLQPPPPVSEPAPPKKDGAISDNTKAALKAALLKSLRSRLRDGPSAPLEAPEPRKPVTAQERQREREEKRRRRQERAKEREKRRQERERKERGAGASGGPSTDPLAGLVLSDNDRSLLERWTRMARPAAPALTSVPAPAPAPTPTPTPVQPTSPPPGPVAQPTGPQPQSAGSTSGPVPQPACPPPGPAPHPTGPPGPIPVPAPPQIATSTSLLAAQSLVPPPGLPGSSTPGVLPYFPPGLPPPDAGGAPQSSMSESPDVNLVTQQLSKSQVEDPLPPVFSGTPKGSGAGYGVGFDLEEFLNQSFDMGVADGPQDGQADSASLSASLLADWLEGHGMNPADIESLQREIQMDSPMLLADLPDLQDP

For orientation: inhibition means the relative decrease from the control value, in per cent. For the compound `CC(CN1c2ccccc2Sc2ccccc21)N(C)C` (centres undefined), the inhibition in assay [1] is -21.1%; in assay [10], -5% (inactive); in assay [11] it was 3.34% (inactive). The compound further gave a score in [2] of 1.87. The rescue above control in [3] was found to be 27.9. For the same compound, in assay [4], the cytochrome c release ratio amounted to 0.77. In addition, the inhibition of aggregation in assay [5] turned out to be 66.7%. For the same compound, in assay [6], the glutamate uptake change was 9.05%. This compound showed an aggregation suppression score in assay [7] of 1.37. The survival in assay [8] is 1.42 (inactive). Also, the fluorescence ratio in [9] is 0.91 (inactive); in assay [12], 0.93 (inactive). The mean signal in assay [13] is 245 (inactive). Moreover, in [14], the luciferase signal is 144 AU (inactive). The z-score in assay [15] was -1.14 (inactive) and -0.84 (inactive) and -0.715 (inactive). In addition, the log fold change Tl+ flux with R275C/beta1 is 0.305 (active); with R275C/beta2Delta, 0.176 (active); with R275C/beta4, 0.0949 (inactive); in the assay on R275C/Slo1WT/beta2, -0.0568 (inactive).
For the compound `CC(N=C(NC#N)Nc1ccncc1)C(C)(C)C` (centres undefined), the survival in assay [8] was 59.8 (inactive). In addition, the fluorescence ratio was 0.97 (inactive) in [9] and 0.95 (inactive) in [12]. For the same compound, the values for the inhibition in assay [10] and in [11] were -0.22% (inactive) and 1.97% (inactive), respectively. For the same compound, in [13], the mean signal is 282 (inactive). In addition, the luciferase signal in [14] was 64 AU (inactive). The z-score in [15] was 0.04 (inactive) and -0.155 (inactive) and 0.65 (inactive). In addition, the log fold change Tl+ flux with R275C/beta1 is 0.00651 (inactive); with R275C/beta2Delta it was -0.00406 (inactive); in the assay on R275C/beta4, -0.0193 (inactive); in the assay on R275C/Slo1WT/beta2, -0.0219 (inactive).
For `CCCNC(=O)NS(=O)(=O)c1ccc(Cl)cc1`, the inhibition in [1] is 10.9%; in assay [10], -2.27% (inactive); in assay [11], 1.05% (inactive). The compound further came in with a score in assay [2] of 1.66. In assay [3], the rescue above control is -4.58. Moreover, the cytochrome c release ratio in [4] came to 1.77. In assay [5], the inhibition of aggregation is 91%. For the same compound, the glutamate uptake change in assay [6] is -12.9%. This compound returned an aggregation suppression score in assay [7] of 1.38. For the same compound, the survival in assay [8] was 13.6 (inactive). For the same compound, the fluorescence ratio was 0.93 (inactive) in [9] and 0.96 (inactive) in assay [12]. Moreover, the mean signal in assay [13] was 243 (inactive). In addition, the luciferase signal in assay [14] is 276 AU (active). Further, the z-score in assay [15] is 0.8 (inactive) and 0.135 (inactive). Moreover, the log fold change Tl+ flux with R275C/beta1 was 0.0476 (inactive); with R275C/beta2Delta, 0.0638 (inactive); with R275C/beta4, 0.017 (inactive); in the assay with R275C/Slo1WT/beta2, -0.0244 (inactive).
As for `Nc1ccc(S(=O)(=O)c2ccc(N)cc2)cc1`, the inhibition is 2.36% in [1], -3.18% (inactive) in assay [10] and 0.29% (inactive) in assay [11]. This compound yielded a score in assay [2] of 0.97. This compound had a rescue above control in assay [3] of 9.67. Besides, in [4], the cytochrome c release ratio was determined as 0.87. In assay [5], the inhibition of aggregation came out at 66.2%. Also, the glutamate uptake change in [6] was -16.9%. Besides, the aggregation suppression score in assay [7] was 1.25. The survival in assay [8] is 11.6 (inactive). The fluorescence ratio was 0.97 (inactive) in [9] and 0.95 (inactive) in assay [12]. Further, the mean signal in assay [13] was 228 (inactive). Moreover, the luciferase signal in assay [14] is 32 AU (inactive). Moreover, the z-score in [15] is -0.16 (inactive). Besides, the log fold change Tl+ flux with R275C/beta1 is -0.0191 (inactive); in the assay with R275C/beta2Delta, 0.0154 (inactive); in the assay on R275C/beta4 it was -0.0181 (inactive); in the assay on R275C/Slo1WT/beta2, -0.0232 (inactive).

The record behind these values is PubChem BioAssay.
